Measured values as given in the supplement of paper PMC9950053.
Counter-ions that a name gives are not always drawn.

These compounds were tested on Danio rerio larvae (5 dpf) (assay: startle (activity period 16 minus period 15, 20-s interval sound) minus DMSO control (percentage points); higher = stronger startle response than DMSO larvae). Settings: 10 µM; exposure time: 3 h pre-incubation + 3 h imaging.
Method: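 Wild-type 5 dpf zebrafish larvae (n=48 per drug, 96-well plates, 28.5 °C) were exposed to Tocris FDA-approved library compounds at 10 µM (0.1% DMSO) for 3 h before and 3 h during imaging. Images were taken every 6 s during visual (moving coloured lines) and acoustic stimuli, and larvae were tracked with the DeepLabCut-based Z-LaP Tracker. Each behavioural measure is the treated-group mean minus the DMSO vehicle control mean (n=844), in percentage points. This mapping covers compounds with 4-character plate codes.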

Structure (SMILES) | startle
CC(C)CN(C[C@@H](O)[C@H](Cc1ccccc1)NC(=O)O[C@H]1CO[C@H]2OCC[C@H]21)S(=O)(=O)c1ccc(N)cc1 [Darunavir] | -0.93
CN1CCN(CCCN2c3ccccc3Sc3ccc(Cl)cc32)CC1 [Prochlorperazine dimaleate] | -8.12
CN(C)CCC[C@@]1(c2ccc(F)cc2)OCc2cc(C#N)ccc21 [Escitalopram oxalate] | -7.28
Nc1nc(F)nc2c1ncn2[C@@H]1O[C@H](CO)[C@@H](O)[C@@H]1O [Fludarabine] | 4.52
CC(C)c1nc(CN(C)C(=O)N[C@H](C(=O)N[C@@H](Cc2ccccc2)C[C@H](O)[C@H](Cc2ccccc2)NC(=O)OCc2cncs2)C(C)C)cs1 [Ritonavir] | 1.44
COc1c(C)c2c(c(O)c1C/C=C(\C)CCC(=O)O)C(=O)OC2 [Mycophenolic acid] | 3.04
O=C(NCC1CCCCN1)c1cc(OCC(F)(F)F)ccc1OCC(F)(F)F (stereo not given) [Flecainide acetate] | 4.84
COc1cc(Nc2c(C#N)cnc3cc(OCCCN4CCN(C)CC4)c(OC)cc23)c(Cl)cc1Cl [Bosutinib] | -0.373
Nc1nc2c(ncn2COCCO)c(=O)[nH]1 [Acyclovir] | -0.609
CC(=O)Oc1ccccc1C(=O)O [Aspirin] | -4
Cc1ccc(O)c([C@H](CCN(C(C)C)C(C)C)c2ccccc2)c1 [Tolterodine L-tartrate] | -5.5
C=CC(=O)N1CCC[C@@H](n2nc(-c3ccc(Oc4ccccc4)cc3)c3c(N)ncnc32)C1 [Ibrutinib] | 4.43
CC(C)N(CCCCOCC(=O)NS(C)(=O)=O)c1cnc(-c2ccccc2)c(-c2ccccc2)n1 [Selexipag] | 1.3
Nc1nc2[nH]cc(CCc3ccc(C(=O)N[C@@H](CCC(=O)O)C(=O)O)cc3)c2c(=O)[nH]1 [Pemetrexed] | -5.08
OCCOCCN1CCN(C2=Nc3ccccc3Sc3ccccc32)CC1 [Quetiapine hemifumarate] | -0.888
CC(CCc1ccc(O)cc1)NCCc1ccc(O)c(O)c1 (stereo not given) [Dobutamine hydrochloride] | -0.893
CS(=O)(=O)CCNCc1ccc(-c2ccc3ncnc(Nc4ccc(OCc5cccc(F)c5)c(Cl)c4)c3c2)o1 [Lapatinib] | -0.148
CC(C)c1ccc2oc3nc(N)c(C(=O)O)cc3c(=O)c2c1 [Amlexanox] | 2.27
C[C@]12CC[C@@H]3c4ccc(O)cc4C[C@@H](CCCCCCCCC[S+]([O-])CCCC(F)(F)C(F)(F)F)[C@H]3[C@@H]1CC[C@@H]2O (stereo not given in full) | -0.0663
COc1ccc(Cl)cc1C(=O)NCCc1ccc(S(=O)(=O)NC(=O)NC2CCCCC2)cc1 [Glibenclamide] | 8.34

Structure (SMILES) | startle
CCOc1nc2cccc(C(=O)O)c2n1Cc1ccc(-c2ccccc2-c2nnn[nH]2)cc1 [Candesartan] | 11.2
Cc1cc(C2CCCCC2)n(O)c(=O)c1 [Ciclopirox] | -8.19
CN1CC2c3ccccc3Oc3ccc(Cl)cc3C2C1 (stereo not given) [Asenapine maleate] | -6.16
COc1ccc(-c2ccc3cc(C(=O)O)ccc3c2)cc1C12CC3CC(CC(C3)C1)C2 [Adapalene] | -0.788
CC(c1cc2ccccc2s1)N(O)C(N)=O (stereo not given) [Zileuton] | -0.862
CC(C)(C(=O)c1cccnc1)c1cccnc1 [Metyrapone] | -0.289
NS(=O)(=O)c1cc(C(=O)O)c(NCc2ccco2)cc1Cl [Furosemide] | -3.94
O=C1CCc2cc(OCCCCc3nnnn3C3CCCCC3)ccc2N1 [Cilostazol] | 1.37
CN(C)CCc1c[nH]c2ccc(Cn3cncn3)cc12 [Rizatriptan benzoate] | 4.04
CC(=O)O[C@H]1C(=O)[C@@]2(C)[C@H]([C@H](OC(=O)c3ccccc3)[C@]3(O)C[C@H](OC(=O)[C@H](O)[C@@H](NC(=O)c4ccccc4)c4ccccc4)C(C)=C1C3(C)C)[C@]1(OC(C)=O)CO[C@@H]1C[C@@H]2O [Taxol] | 1.37
Cc1ccc(N(CC2=NCCN2)c2cccc(O)c2)cc1 [Phentolamine Mesylate] | -2.8
CN1CCC[C@@H]1CCO[C@](C)(c1ccccc1)c1ccc(Cl)cc1 [Clemastine fumarate] | -7.64
Nc1nc(Cl)nc2c1ncn2[C@@H]1O[C@H](CO)[C@@H](O)[C@@H]1F [Clofarabine] | 5.12
CCCCCOC(=O)Nc1nc(=O)n([C@@H]2O[C@H](C)[C@@H](O)[C@H]2O)cc1F [Capecitabine] | 1.06
CC/C(=C(\c1ccccc1)c1ccc(OCCN(C)C)cc1)c1ccccc1 [Tamoxifen citrate] | -1.09
C/C(O)=C(\C#N)C(=O)Nc1ccc(C(F)(F)F)cc1 [Teriflunomide] | -2.62
CN(CCOc1ccc(CC2SC(=O)NC2=O)cc1)c1ccccn1 (stereo not given) [Rosiglitazone] | -1.31
Cc1cccc(C)c1OCC(C)N (stereo not given) [Mexiletine hydrochloride] | 0.959
O=C(c1ccc(OCCN2CCCCC2)cc1)c1c(-c2ccc(O)cc2)sc2cc(O)ccc12 [Raloxifene hydrochloride] | 2.55
Nc1ncn([C@@H]2O[C@H](CO)[C@@H](O)[C@H]2O)c(=O)n1 [5-Azacytidine] | 2.79
